Screens as filed in PubChem.
PLK1 kinase inh: human PLK1 kinase inhibitors, primary screen, biochemical, TR-FRET | inhibition, % at 10 µM | Serine/threonine-protein kinase PLK1 (Homo sapiens), P53350 | AID 619, 2007 | 97,000 compounds, 0.53% hits | recombinant PLK1 kinase, TR-FRET peptide phosphorylation;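 active = inhibition of 50% or more in the single-concentration screen; inactive = inhibition below 50%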;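 note: 0% = DMSO max control and 100% = H-89 dihydrochloride min control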
Target sequence (P53350 whole entry, looked up): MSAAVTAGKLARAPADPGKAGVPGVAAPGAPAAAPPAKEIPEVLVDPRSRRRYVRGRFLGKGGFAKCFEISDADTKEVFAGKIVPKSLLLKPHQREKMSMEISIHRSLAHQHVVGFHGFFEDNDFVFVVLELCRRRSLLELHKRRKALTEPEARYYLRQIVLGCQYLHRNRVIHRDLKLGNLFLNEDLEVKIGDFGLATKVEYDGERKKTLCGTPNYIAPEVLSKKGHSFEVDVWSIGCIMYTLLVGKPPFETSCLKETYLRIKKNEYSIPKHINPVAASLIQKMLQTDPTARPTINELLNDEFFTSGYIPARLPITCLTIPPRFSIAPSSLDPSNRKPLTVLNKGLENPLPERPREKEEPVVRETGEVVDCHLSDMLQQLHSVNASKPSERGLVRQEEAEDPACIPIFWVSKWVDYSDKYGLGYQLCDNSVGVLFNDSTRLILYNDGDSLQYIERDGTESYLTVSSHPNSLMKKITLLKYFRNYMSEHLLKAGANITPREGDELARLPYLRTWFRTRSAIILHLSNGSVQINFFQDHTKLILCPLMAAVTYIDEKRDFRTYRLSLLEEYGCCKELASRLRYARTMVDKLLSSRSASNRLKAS
Plk1 PBD FP: Plk1 polo box domain binding inhibitors, primary screen, biochemical, fluorescence polarization; Serine/threonine-protein kinase PLK1 (Homo sapiens), P53350; Plk1 PBD phosphopeptide binding; inhibition, %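 (tested at about 20 µM)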; 97,000 compounds, 0.13% hits; AID 693, 2007; in the data active = inhibition above about 34%, passing the limit was not always enough
CYP2C19 inh: blockers of cytochrome P450 2C19 activity – biochemical, luminescence, ADME assay, primary screen; P33261; CYP2C19 Supersomes, luciferin-H EGE luminescence, 30 min; inhibition, % at 5 µM; 96,000 compounds, 21% hits; AID 778, 2007;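 active = CYP2C19 inhibition above a set limit at 5 µM in the primary screen, cut at about 50% in these data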;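 note: plate controls were negative control wells for no effect and 2.5 mM tranylcypromine positive control for full effect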
CYP2C9 activ: human CYP2C9 activators, primary screen, biochemical, luminescence. activation factor at 5 µM. 96,000 compounds, 1.4% hits. recombinant CYP2C9, luciferin-H conversion; active compounds read high; factor 1 = untreated enzyme, 0 = blocked;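 active = activation factor of 2 or more for CYP2C9 at a 5 µM dose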;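 note: 0 = sulfaphenazole-blocked wells and 1 = vehicle-only wells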
CYP2C19 activ: human CYP2C19 activators, primary screen, biochemical, luminescence. Cytochrome P450 2C19 (Homo sapiens), P33261. recombinant CYP2C19, luciferin-H EGE luminescence; active compounds read high; 0 = fully inhibited enzyme, 1 = untreated enzyme. activation factor at 5 µM. 96,000 tested, under 10 active. AID 1025, 2008;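 active = activation factor of at least 2 at 5 µM in the primary screen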;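 note: 0 = wells with 2.5 mM tranylcypromine and 1 = vehicle-only wells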
CYP2C9 inhib: blockers of cytochrome P450 2C9 activity – biochemical, luminescence, ADME assay, primary screen. 96,000 compounds, 20% hits. CYP2C9 Supersomes, luciferin-H conversion. inhibition, % at 5 µM. P11712;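 active = blocking of liver enzyme CYP2C9 beyond about 50% at 5 µM, limit read from the data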
The depositor's hits bear a star. A selection: hits, their analogues and other compounds. The true share with any hit is near 28%.

What do the screens show for `O=C(O)CCCC(=O)N(Cc1ccccc1)Cc1ccccc1`?
CYP2C19 inh: 12; CYP2C9 activ: 0.9; CYP2C19 activ: 0.9; CYP2C9 inhib: 10

What do the screens show for `Nc1cc(-c2ccccc2)nn1Cc1ccc(Cl)cc1`?
PLK1 kinase inh: -11; Plk1 PBD FP: 30; CYP2C19 inh: 93*; CYP2C9 activ: 0.2; CYP2C19 activ: 0.1; CYP2C9 inhib: 75*

What do the screens show for `COC(=O)c1ccc(NC(=O)CN2CCN(c3cccc(Cl)c3)CC2)cc1`?
PLK1 kinase inh: -6; Plk1 PBD FP: -3; CYP2C19 inh: 61*; CYP2C9 activ: 0.2; CYP2C19 activ: 0.4; CYP2C9 inhib: 76*

Results for O=C(N/N=C/c1cccc(F)c1)c1cc(-c2ccco2)nc2ccccc12 ?
PLK1 kinase inh: -5; Plk1 PBD FP: 18; CYP2C19 inh: 9; CYP2C9 activ: 0.8; CYP2C19 activ: 0.9; CYP2C9 inhib: 18

Results for CC(CCc1ccccc1)NC(=O)CN1CCN(Cc2ccccc2)C1=O (stereo not drawn) ?
PLK1 kinase inh: -7; Plk1 PBD FP: -4; CYP2C19 inh: 8; CYP2C9 activ: 0.8; CYP2C19 activ: 0.9; CYP2C9 inhib: 23

What do the screens show for `CCCNC(=O)C1CC(=O)N(c2ccc(OCC(=O)Nc3cc(C)cc(C)c3)cc2)C1` (stereo not drawn)?
CYP2C19 inh: -14; CYP2C9 activ: 0.8; CYP2C19 activ: 1.1; CYP2C9 inhib: 19

What do the screens show for `FC(F)(F)c1cc(-c2ccccc2)nc(NCc2cccnc2)n1`?
PLK1 kinase inh: -6; Plk1 PBD FP: -23; CYP2C19 inh: 93*; CYP2C9 activ: 0.3; CYP2C19 activ: 0.1; CYP2C9 inhib: 73*

What do the screens show for `COc1ccc(C2(O)CCN(C(=O)Cc3cccnc3)CC2)cc1`?
CYP2C19 inh: 58*; CYP2C9 activ: 0.8; CYP2C19 activ: 0.4; CYP2C9 inhib: 16

Results for COc1ccc(NC(=O)CSc2nnc(Cc3cccn3C)n2-c2ccc(F)cc2)cc1OC ?
PLK1 kinase inh: -13; Plk1 PBD FP: 1; CYP2C19 inh: -10; CYP2C9 activ: 0.9; CYP2C19 activ: 1.1; CYP2C9 inhib: 8

How did CCOC(=O)c1cccc(NC(=O)CN2CCN(c3ccc(OC)cc3)CC2)c1 do in these assays?
PLK1 kinase inh: -12; Plk1 PBD FP: -19; CYP2C19 inh: 54*; CYP2C9 activ: 0.3; CYP2C19 activ: 0.5; CYP2C9 inhib: 73*

What do the screens show for `Cc1cc(NC(=O)CSc2ncn(-c3ccccc3)n2)no1`?
PLK1 kinase inh: 21; Plk1 PBD FP: 21; CYP2C19 inh: 32; CYP2C9 activ: 0.8; CYP2C19 activ: 0.7; CYP2C9 inhib: 16

Results for O=C(Nc1ccccc1)OCc1ccccn1 ?
PLK1 kinase inh: -22; Plk1 PBD FP: 9; CYP2C19 inh: 51*; CYP2C9 activ: 0.9; CYP2C19 activ: 0.5; CYP2C9 inhib: 9

Results for O=c1cc(-c2ccc3c(c2)OCO3)oc2ccccc12 ?
CYP2C19 inh: 0; CYP2C9 activ: 0.8; CYP2C19 activ: 1; CYP2C9 inhib: 24

How did COc1ccc(CN(C)c2ncnc(N)n2)cc1 do in these assays?
PLK1 kinase inh: 17; Plk1 PBD FP: 3; CYP2C19 inh: 78*; CYP2C9 activ: 0.9; CYP2C19 activ: 0.2; CYP2C9 inhib: 11

What do the screens show for `COc1ccc(OC)c(S(=O)(=O)Nc2ccc(F)cc2)c1`?
PLK1 kinase inh: -39; Plk1 PBD FP: 12; CYP2C19 inh: 52*; CYP2C9 activ: 1; CYP2C19 activ: 0.5; CYP2C9 inhib: 3

Results for CSc1ccccc1NC(=O)c1cccs1 ?
PLK1 kinase inh: -1; Plk1 PBD FP: 19; CYP2C19 inh: 8; CYP2C9 activ: 1; CYP2C19 activ: 0.9; CYP2C9 inhib: 4

What do the screens show for `O=c1[nH]c(SCc2n[nH]c(=S)n2-c2ccccc2)nc2sc3c(c12)CCC3`?
PLK1 kinase inh: -7; Plk1 PBD FP: 7; CYP2C19 inh: 28; CYP2C9 activ: 0.3; CYP2C19 activ: 0.7; CYP2C9 inhib: 72*

What do the screens show for `COc1ccc(C(=O)Nc2ccc(Cl)cc2C(=O)N2CCCC(C)C2)cc1` (stereo not drawn)?
PLK1 kinase inh: -17; Plk1 PBD FP: 9; CYP2C19 inh: 33; CYP2C9 activ: 0.8; CYP2C19 activ: 0.7; CYP2C9 inhib: 23

What do the screens show for `CCOC(=O)N1CCN(C(=O)c2ccc3c(c2)N(CC)CCS3)CC1`?
PLK1 kinase inh: -11; Plk1 PBD FP: 0; CYP2C19 inh: 4; CYP2C9 activ: 0.2; CYP2C19 activ: 1; CYP2C9 inhib: 78*

What do the screens show for `Cc1cc2ncn(C(=O)N3CCCCCC3)c2cc1C`?
PLK1 kinase inh: -8; Plk1 PBD FP: 5

Results for CC1(C)Oc2ccc(C(=O)N3CCc4ccccc43)cc2N(CC(=O)N2CCCC2)C1=O ?
PLK1 kinase inh: -4; Plk1 PBD FP: 24; CYP2C19 inh: 23; CYP2C9 activ: 0.7; CYP2C19 activ: 0.8; CYP2C9 inhib: 34

What do the screens show for `COc1ccc(CN2C(=O)CS(=O)CC2=O)cc1OC`?
PLK1 kinase inh: -10; Plk1 PBD FP: 16; CYP2C19 inh: 8; CYP2C9 activ: 1; CYP2C19 activ: 0.9; CYP2C9 inhib: -4

How did Cc1ccc2c(CC(=O)N3CCN(S(=O)(=O)c4ccc5c(c4)OCCO5)CC3)coc2c1 do in these assays?
PLK1 kinase inh: -9; Plk1 PBD FP: -2; CYP2C19 inh: 41; CYP2C9 activ: 0.3; CYP2C19 activ: 0.6; CYP2C9 inhib: 72*

Results for O=C(CCCn1c(=S)[nH]c2ccccc2c1=O)N1CCN(c2cccc(Cl)c2)CC1 ?
PLK1 kinase inh: -11; Plk1 PBD FP: 10; CYP2C19 inh: -12; CYP2C9 activ: 1; CYP2C19 activ: 1.1; CYP2C9 inhib: -3

Results for O=C(N1CCN(c2ccccn2)CC1)N1c2ccccc2Sc2ccccc21 ?
PLK1 kinase inh: -12; Plk1 PBD FP: -30; CYP2C19 inh: 90*; CYP2C9 activ: 0.1; CYP2C19 activ: 0.1; CYP2C9 inhib: 88*

Results for Cc1cc(Oc2ccc(C#N)cc2)nc(N2CCOCC2)n1 ?
PLK1 kinase inh: -3; Plk1 PBD FP: -13; CYP2C19 inh: 17; CYP2C9 activ: 0.6; CYP2C19 activ: 0.8; CYP2C9 inhib: 38

How did CCN(CC)c1ccc(C(=S)N2CCN(c3ccccc3)CC2)cc1 do in these assays?
PLK1 kinase inh: 0; Plk1 PBD FP: 8; CYP2C19 inh: 24; CYP2C9 activ: 1; CYP2C19 activ: 0.8; CYP2C9 inhib: 2

What do the screens show for `Clc1cccc(Cl)c1-c1nnc2ccc(N3CCOCC3)nn12`?
PLK1 kinase inh: -15; Plk1 PBD FP: 21; CYP2C19 inh: 52*; CYP2C9 activ: 0.3; CYP2C19 activ: 0.5; CYP2C9 inhib: 68*
